For 40 compounds, outcome and AC50 results are on record in PubChem BioAssay (EPA / NIEHS).

Inconclusive results are not listed. The source made the active and inactive calls. The calls were made as follows: active = hit-call score of the fitted dose curve at least 0.9, where 1 is the maximum; inconclusive = response in the unintended direction; inactive = score below 0.9.

The target of the test is Glucocorticoid receptor (Homo sapiens) (UniProt P04150). Put plainly: ATG_GR_TRANS: Attagene TRANS-FACTORIAL HepG2 Assay for human Glucocorticoid Receptor (GR) (AID 2282978).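 Also: activators score as hits since higher reporter transcript over DMSO is fitted.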 The settings on record: HepG2 Attagene TRANS GR reporter, mRNA transcription. How it is done: ATG_TRANS is a cell-based, multiplexed-readout assay that uses HepG2, a human liver cell line, with measurements taken at 24 hours after chemical dosing in a 24-well plate.ATG_GR_TRANS is one of 30 assay component(s) measured or calculated from the ATG_TRANS assay. It is designed to make measurements of mRNA induction, a form of inducible reporter, as detected with fluorescence intensity signals by Reverse transcription polymerase chain reaction (RT-PCR) and Capillary electrophoresis technology.Data from the assay component ATG_GR_TRANS was analyzed into 1 assay endpoint. This assay endpoint, ATG_GR_TRANS, was analyzed in the positive analysis fitting direction relative to DMSO as the negative control and baseline of activity. Using a type of inducible reporter, measures of mRNA for gain-of-signal activity can be used to understand the reporter gene at the transcription factor-level as they relate to the gene NR3C1. Furthermore, this assay endpoint can be referred to as a primary readout, because this assay has produced multiple assay endpoints where this one serves a reporter gene function. To generalize the intended target to other relatable targets, this assay endpoint is annotated to the nuclear receptor intended target family, where the subfamily is steroidal.
Glucocorticoid receptor (Homo sapiens), sequence (P04150 whole entry, looked up): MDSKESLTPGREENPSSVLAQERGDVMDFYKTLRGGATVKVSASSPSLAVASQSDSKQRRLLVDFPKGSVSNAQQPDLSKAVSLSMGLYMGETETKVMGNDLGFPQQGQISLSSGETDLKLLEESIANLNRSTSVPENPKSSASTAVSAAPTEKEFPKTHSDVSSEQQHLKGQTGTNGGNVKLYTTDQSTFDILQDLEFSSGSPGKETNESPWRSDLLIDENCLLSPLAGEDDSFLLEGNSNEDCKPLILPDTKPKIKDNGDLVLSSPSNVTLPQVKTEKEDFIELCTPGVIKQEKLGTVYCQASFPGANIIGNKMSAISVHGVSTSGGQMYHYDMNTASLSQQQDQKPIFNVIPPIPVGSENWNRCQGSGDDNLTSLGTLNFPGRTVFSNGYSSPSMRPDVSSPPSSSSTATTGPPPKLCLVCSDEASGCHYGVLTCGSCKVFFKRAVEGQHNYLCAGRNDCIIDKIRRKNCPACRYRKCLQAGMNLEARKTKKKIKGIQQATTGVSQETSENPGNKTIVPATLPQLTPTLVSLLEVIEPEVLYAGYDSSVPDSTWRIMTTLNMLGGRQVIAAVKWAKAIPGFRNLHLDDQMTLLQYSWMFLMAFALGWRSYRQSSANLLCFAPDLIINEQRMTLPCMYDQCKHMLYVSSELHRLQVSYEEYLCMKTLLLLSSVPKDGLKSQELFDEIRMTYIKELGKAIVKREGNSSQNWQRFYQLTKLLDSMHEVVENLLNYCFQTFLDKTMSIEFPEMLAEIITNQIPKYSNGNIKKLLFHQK
Human liver HepG2 cells are transiently transfected with multiple reporter transcription units (MRTUs) in 6-well plates using FuGene 6 reagent (Roche; 3 ml FuGene/1 mg DNA). The MRTU constructs are regulated by a cis-regulating element (promoter). […] A major difference between the CIS and TRANS system is that in CIS activities of endogenous TFs are measured, whereas the TRANS assay evaluates changes in activities of exogenous, chimeric NR-Gal4 proteins. […] At the end of 24 hour incubation, total RNA was isolated using TriZol reagent (Invitrogen). The isolated RNA is then reverse-transcribed using oligo(dT) primer and Mo-MLV reverse transcriptase (Invitrogen) with DNAse I (Ambion) treatment for 30 min. The one-tenth of the produced cDNA was amplified by PCR using Taq DNA polymerase (Invitrogen) and two reporter sequence-specific primers. The PCR products were fluorescently labeled by primer extension with 6-arboxyfluorescein (6-FAM) 5'-labeled reporter sequence-specific primer (2 min at 95 C, 20 s at 68 C and 10 min at 72 C) and these products were digested with 5U of HpaI (New England Biolabs) for 2h at 37 C. The fragments were purified using Qiaquick PCR columns (Qiagen), analyzed on an ABI 3130xL genetic analyzer (Applied Biosystems) with peak positions identified by using a set of X-rhodamine (ROX)-labeled MapMarker1000 molecular weight standards (BioVentures). The raw capillary electrophoresis data was processed using Attagraph software (Attagene).
In the case of `Clc1ccc2c(c1)C(N1CCNCC1)=Nc1ccccc1O2`, the call was inactive.
The same measure, in the same setting: then `CC(C)=CCC[C@H](C)CC=O`, with “inactive”; and `C=C(C)C(=O)OCCOC(=O)CC(C)=O`, with “inactive”; and `CCCCN`, with “inactive”.
The same measure, in the same setting: to `C=C[Si](OCC)(OCC)OCC` belongs “inactive”; to `OCCN1CCNCC1`, “inactive”; to `O=[N+]([O-])c1ccc(Nc2ccc(Nc3ccccc3)c(S(=O)(=O)O)c2)c([N+](=O)[O-])c1`, “inactive”.
Still for that read-out and setting: then `O=C(O)c1cccc(C(F)(F)F)c1`, with “inactive”; and `O=C(O)CCCCC1CCSS1` (stereo not given), with “inactive”; and `O=[N+]([O-])c1cc(C(F)(F)F)ccc1Cl`, with “inactive”.
Take `CCCCCCCCCCCCCOS(=O)(=O)O`: the compound was classed as inactive.
On the same count and under the same terms, to `CC(C)(C)NC(N)=O` belongs “inactive”; to `CC(C)(CO)[N+](=O)[O-]`, “inactive”; to `CCCCC/C=C/C=C/C=O`, “inactive”.
Same read-out and setting: then `O=S(=O)(O)c1ccc(O)c2ncccc12`, with “inactive”.
Same read-out and setting: to `CNCCCC12CCC(c3ccccc31)c1ccccc12` belongs “inactive”.
Turning to `CC(=O)O[C@]1(C(C)=O)CC[C@H]2[C@@H]3C[C@H](C)C4=CC(=O)CC[C@]4(C)[C@H]3CC[C@@]21C`, the AC50 was 354 nM (active).
For the compound `CC(=O)Nc1ccc(CC(=O)O)cc1`, the outcome was inactive.
Still for that read-out and setting: then `COc1ccc(Nc2ccccc2)c(C)c1`, with “inactive”; and `Cc1c(Cl)c(=O)oc2cc(O)ccc12`, with “inactive”.
As for `CNC(=O)Oc1ccc2c(c1)[C@]1(C)CCN(C)[C@@H]1N2C`, the compound was classed as inactive.
Still for that read-out and setting: to `CCCCc1ccc(N)cc1` belongs “inactive”; to `Cc1ccc2sc3cccc(C)c3c2c1`, “inactive”; to `CN(C)CCCN`, “inactive”.
The same measure, in the same setting: then `C#C[C@]1(O)CC[C@H]2[C@@H]3CCC4=Cc5oncc5C[C@]4(C)[C@H]3CC[C@@]21C`, with “inactive”; and `COC(=O)c1ccc(C)cc1`, with “inactive”; and `COc1cccc(OC)c1`, with “inactive”.
On the same count and under the same terms, then `CN(C)c1ccc(O)c2c1C[C@H]1C[C@H]3[C@H](N(C)C)C(=O)C(C(N)=O)=C(O)[C@@]3(O)C(=O)C1=C2O`, with “inactive”; and `CCCCOCCOCCSC#N`, with “inactive”; and `C[Si](O[Si](C)(C)C)O[Si](C)(C)C`, with “inactive”.
On to `COc1c(Cl)c(Cl)c(Cl)c(Cl)c1Cl`, for which the call was inactive.
On the same count and under the same terms, to `[Ca+2]` belongs “inactive”.
Regarding `CC(=O)OCCC(C)CC(C)(C)C` (stereo not given), the compound was called inactive.
With `NC(=O)c1ccccc1Cl`, the outcome was inactive.
On to `CC1CCC(C(C)CS)CC1S` (stereo not given), for which the compound was classed as inactive.
Same read-out and setting: then `O=C1OC2(c3cc(Br)c(O)c(Br)c3Oc3c2cc(Br)c(O)c3Br)c2c(Cl)c(Cl)c(Cl)c(Cl)c21`, with “inactive”; and `O=C1CCCCCCCCCCOCCCCO1`, with “inactive”.
On the same count and under the same terms, to `CCO[Si](CCCS)(OCC)OCC` belongs “inactive”; to `CC(CCO)CCCC(C)(C)O` (stereo not given), “inactive”.
On the same count and under the same terms, then `O=C(Oc1ccccc1)c1ccc(O)cc1`, with “inactive”.

The AC50 is the concentration giving half of the maximal activity seen.
